Results from PubChem BioAssay (EPA / NIEHS).
Some structures have more than one record in an assay (separate samples or runs), and their calls can disagree. Activity calls are given as the source filed them. Rule for the calls: active = hit-call score of the fitted dose curve at least 0.9, where 1 is the maximum; inactive = score below 0.9.

Tests used:
[1] = BSK_hDFCGF_SRB: Viability Assessment in the BioMAP Diversity Plus: hDFCGF Assay (AID 2283061); conditions: primary human foreskin fibroblasts;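 note: cells exposed to compound for 24 h before the read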
Method in brief: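 Viability was read as total protein: after 10% TCA fixation, wells were stained with 0.1% sulforhodamine B and read at 560 nm. Primary human foreskin fibroblasts were dosed for 24 h, with bidirectional fitting versus DMSO.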

[2] = read-out: TIMP metallopeptidase inhibitor 1 (TIMP1), TIMP1 (gene 7076); assay: BSK_hDFCGF_TIMP1: BioMAP Diversity Plus: hDFCGF Assay for TIMP metallopeptidase inhibitor 1 (TIMP1) Biomarker Activity (AID 2283062); conditions: primary human foreskin fibroblasts; actives raise or lower the signal
Method in brief: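 TIMP-1 measured by ELISA 24 h after chemical dosing of primary human skin fibroblasts, with gain or loss fitted relative to DMSO. Parallel SRB staining (560 nm) monitored overt cytotoxicity.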

[3] = read-out: Monokine induced gamma interferon (MIG), CXCL9 (gene 4283); assay: BSK_hDFCGF_MIG: BioMAP Diversity Plus: hDFCGF Assay for Monokine induced gamma interferon (MIG) Biomarker Activity (AID 2283063); conditions: primary human foreskin fibroblasts; actives raise or lower the signal
Method in brief: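 Human primary foreskin fibroblasts in the hDFCGF system, exposed to test chemical for 24 h; MIG measured by ELISA. Bidirectional curve fitting against DMSO negative control as activity baseline.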

[4] = read-out: Matrix Metallopeptidase 1 (MMP1), MMP1 (gene 4312); assay: BSK_hDFCGF_MMP1: BioMAP Diversity Plus: hDFCGF Assay for Matrix Metallopeptidase 1 (MMP1) Biomarker Activity (AID 2283064); conditions: primary human foreskin fibroblasts; actives raise or lower the signal
Method in brief: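 MMP1 levels quantified by ELISA 24 h after dosing human dermal fibroblast cultures, with parallel SRB total-protein staining for overt cytotoxicity. Data fitted in both directions against DMSO baseline.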

[5] = read-out: Vascular cell adhesion molecule 1 (VCAM1), VCAM1 (gene 7412); assay: BSK_hDFCGF_VCAM1: BioMAP Diversity Plus: hDFCGF Assay for Vascular cell adhesion molecule 1 (VCAM1) Biomarker Activity (AID 2283065); conditions: primary human foreskin fibroblasts; actives raise or lower the signal
Method in brief: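 ELISA readout of VCAM-1 on human dermal fibroblast primary cultures, 24 h after chemical exposure. Gain or loss of signal fitted in both directions against DMSO baseline.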

[6] = read-out: Plasminogen activator inhibitor-1 (PAI1), SERPINE1 (gene 5054); assay: BSK_hDFCGF_PAI1: BioMAP Diversity Plus: hDFCGF Assay for Plasminogen activator inhibitor-1 (PAI1) Biomarker Activity (AID 2283066); conditions: primary human foreskin fibroblasts; actives raise or lower the signal
Method in brief: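 Human skin fibroblast cultures receive chemical for 24 h before PAI-1 is measured by ELISA; signal changes are fitted bidirectionally against DMSO-treated wells.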

[7] = read-out: Intercellular Adhesion Molecule 1 (ICAM1), ICAM1 (gene 3383); assay: BSK_KF3CT_ICAM1: BioMAP Diversity Plus: KF3CT Assay for Intercellular Adhesion Molecule 1 (ICAM1) Biomarker Activity (AID 2283067); conditions: primary human keratinocytes with fibroblasts; actives raise or lower the signal
Method in brief: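 Cell-surface ICAM-1 was measured by ELISA 24 h after dosing primary human skin keratinocytes co-cultured with fibroblasts. Parallel SRB staining tracked overt cytotoxicity. Gain or loss of signal was fitted relative to DMSO.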

[8] = read-out: Interferon-gamma inducible Protein 10 (IP10), CXCL10 (gene 3627); assay: BSK_KF3CT_IP10: BioMAP Diversity Plus: KF3CT Assay for Interferon-gamma inducible Protein 10 (IP10) Biomarker Activity (AID 2283068); conditions: primary human keratinocytes with fibroblasts; actives raise or lower the signal
Method in brief: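 KF3CT co-culture (keratinocytes + foreskin fibroblasts), 24 h compound, IP-10 by ELISA; bidirectional fit vs DMSO baseline.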

[9] = BSK_KF3CT_SRB: Viability Assessment in the BioMAP Diversity Plus: KF3CT Assay (AID 2283069); conditions: primary human keratinocytes with fibroblasts;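 note: total protein by sulforhodamine B staining as a cytotoxicity measure; read 24 h after compound addition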
Method in brief: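 Cytotoxicity was gauged by SRB staining (0.1% SRB, 10% TCA fixation, 560 nm) of parallel cultures at 24 h. The cells were primary human skin keratinocytes co-cultured with fibroblasts, and activity was fitted in both directions against DMSO.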

[10] = read-out: Interleukin-1 alpha (IL1a), IL1A (gene 3552); assay: BSK_KF3CT_IL1a: BioMAP Diversity Plus: KF3CT Assay for Interleukin-1 alpha (IL1a) Biomarker Activity (AID 2283070); conditions: primary human keratinocytes with fibroblasts; actives raise or lower the signal
Method in brief: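 IL-1a was detected by ELISA 24 h after chemical treatment of a co-culture of human skin keratinocytes and foreskin fibroblasts. Gain or loss of signal was fitted against the DMSO baseline.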

[11] = read-out: TIMP metallopeptidase inhibitor 2 (TIMP2), TIMP2 (gene 7077); assay: BSK_KF3CT_TIMP2: BioMAP Diversity Plus: KF3CT Assay for TIMP metallopeptidase inhibitor 2 (TIMP2) Biomarker Activity (AID 2283071); conditions: primary human keratinocytes with fibroblasts; actives raise or lower the signal
Method in brief: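 Measurements come from ELISA detection of TIMP-2 at 24 hours in a dosed human keratinocyte and foreskin fibroblast co-culture. DMSO serves as negative control and baseline.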

[12] = read-out: Transforming growth factor beta 1 (TGFb1), TGFB1 (gene 7040); assay: BSK_KF3CT_TGFb1: BioMAP Diversity Plus: KF3CT Assay for Transforming growth factor beta 1 (TGFb1) Biomarker Activity (AID 2283072); conditions: primary human keratinocytes with fibroblasts; actives raise or lower the signal
Method in brief: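 TGF-b1 ELISA on a 24 h dosed co-culture of human keratinocytes and foreskin fibroblasts; cytotoxicity tracked in parallel cultures by SRB staining.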

[13] = read-out: C-C motif chemokine 2 (Homo sapiens) (UniProt P13500); assay: BSK_KF3CT_MCP1: BioMAP Diversity Plus: KF3CT Assay for Monocyte Chemoattractant Protein 1 (MCP1/CCL2) Biomarker Activity (AID 2283073); conditions: primary human keratinocytes with fibroblasts; actives raise or lower the signal
Method in brief: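 ELISA read-out of MCP-1, 24 h post-dose, in primary human skin keratinocytes co-cultured with fibroblasts. Parallel SRB staining monitors cytotoxicity; changes fitted both directions relative to DMSO.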

[14] = read-out: Matrix Metallopeptidase 9 (MMP9), MMP9 (gene 4318); assay: BSK_KF3CT_MMP9: BioMAP Diversity Plus: KF3CT Assay for Matrix Metallopeptidase 9 (MMP9) Biomarker Activity (AID 2283074); conditions: primary human keratinocytes with fibroblasts; actives raise or lower the signal
Method in brief: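 MMP-9 quantified by ELISA after 24 h chemical treatment of primary human skin keratinocyte/fibroblast co-cultures; gain or loss fitted against DMSO, with parallel SRB staining (0.1% SRB, 560 nm) for overt cytotoxicity.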

[15] = read-out: urokinase plasminogen activator (uPA), PLAU (gene 5328); assay: BSK_KF3CT_uPA: BioMAP Diversity Plus: KF3CT Assay for urokinase plasminogen activator (uPA) Biomarker Activity (AID 2283075); conditions: primary human keratinocytes with fibroblasts; actives raise or lower the signal
Method in brief: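 ELISA read-out of uPA 24 h after dosing human skin keratinocytes co-cultured with foreskin fibroblasts. Signal change fitted both ways relative to DMSO; sulforhodamine B on parallel cultures marks overt cytotoxicity.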

[16] = read-out: CD40, CD40 (gene 958); assay: BSK_LPS_CD40: BioMAP Diversity Plus: LPS Assay for CD40 Biomarker Activity (AID 2283076); conditions: primary human HUVEC with PBMC; actives raise or lower the signal
Method in brief: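 In the LPS system of human endothelial cells with peripheral blood mononuclear cells, CD40 levels were read by ELISA 24 h post-treatment. Signal changes in either direction were fitted against the DMSO baseline, with parallel SRB protein staining.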

[17] = read-out: E-selectin (Homo sapiens) (UniProt P16581); assay: BSK_LPS_Eselectin: BioMAP Diversity Plus: LPS Assay for Eselectin Biomarker Activity (AID 2283077); conditions: primary human HUVEC with PBMC; actives raise or lower the signal
Method in brief: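 E-selectin ELISA on LPS-stimulated endothelial cell/PBMC co-cultures, read 24 h post-treatment; gains and losses fitted against DMSO. Parallel SRB staining (0.1% SRB after 10% TCA fixation, 560 nm) flags overt cytotoxicity.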

[18] = read-out: Interleukin-8 (IL8), CXCL8 (gene 3576); assay: BSK_LPS_IL8: BioMAP Diversity Plus: LPS Assay for Interleukin-8 (IL8) Biomarker Activity (AID 2283078); conditions: primary human HUVEC with PBMC; actives raise or lower the signal
Method in brief: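 ELISA read-out of IL-8 after 24 h chemical treatment of LPS-activated endothelial/PBMC human primary co-cultures. Changes either up or down relative to DMSO; overt cytotoxicity checked by sulforhodamine B staining in parallel wells.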

[19] = BSK_LPS_SRB: Viability Assessment in the BioMAP Diversity Plus: LPS Assay (AID 2283079); conditions: primary human HUVEC with PBMC;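 note: total protein by sulforhodamine B absorbance as a cytotoxicity measure; measured one day after compound addition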
Method in brief: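 SRB viability endpoint: cells fixed with 10% TCA, stained with 0.1% SRB, read at 560 nm, 24 h post-dose. HUVEC/PBMC co-culture; signal change in either direction scored relative to DMSO.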

[20] = read-out: Interleukin-1 alpha (IL1a), IL1A (gene 3552); assay: BSK_LPS_IL1a: BioMAP Diversity Plus: LPS Assay for Interleukin-1 alpha (IL1a) Biomarker Activity (AID 2283080); conditions: primary human HUVEC with PBMC; actives raise or lower the signal
Method in brief: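 Readout is IL-1a level by ELISA, 24 h post-dose, fitted as gain or loss relative to DMSO. System: LPS-activated human primary co-culture of vascular endothelium and peripheral blood mononuclear cells, with parallel SRB total-protein cytotoxicity.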

Measured: AC50

Chain of E-selectin (Homo sapiens) (P16581 whole entry, looked up): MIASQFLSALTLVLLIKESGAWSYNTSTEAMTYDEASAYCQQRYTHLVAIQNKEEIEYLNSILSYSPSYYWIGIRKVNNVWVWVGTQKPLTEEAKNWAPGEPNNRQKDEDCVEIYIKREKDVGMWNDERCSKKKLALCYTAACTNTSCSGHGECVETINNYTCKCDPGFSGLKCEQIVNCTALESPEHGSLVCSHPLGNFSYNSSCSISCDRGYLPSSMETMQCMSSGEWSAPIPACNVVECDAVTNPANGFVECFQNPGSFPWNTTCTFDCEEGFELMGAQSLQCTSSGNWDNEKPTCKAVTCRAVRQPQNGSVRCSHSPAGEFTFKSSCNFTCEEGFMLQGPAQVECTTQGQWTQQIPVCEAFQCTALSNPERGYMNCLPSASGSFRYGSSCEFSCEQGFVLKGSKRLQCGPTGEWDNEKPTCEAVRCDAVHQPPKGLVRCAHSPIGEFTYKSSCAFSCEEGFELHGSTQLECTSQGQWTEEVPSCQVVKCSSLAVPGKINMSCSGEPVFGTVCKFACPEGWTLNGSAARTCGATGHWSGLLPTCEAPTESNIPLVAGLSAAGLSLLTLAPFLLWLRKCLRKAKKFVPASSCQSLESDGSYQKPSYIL

C[C@]12C=CC(=O)C=C1CC[C@H]1[C@@H]3C[C@@H](O)[C@](O)(C(=O)CO)[C@@]3(C)C[C@H](O)[C@@]12F
inactive: [1] | [2] | [3] | [5] | [6] | [7] | [8] | [9] | [10] | [11] | [12] | [13] | [14] | [15] | [16] | [17] | [18] | [19] | [20]
active: [4] 0.148 µM

NC(=O)N(O)[C@@H]1COc2cc(OCc3ccccc3)ccc21
inactive: [1] | [2] | [3] | [4] | [5] | [6] | [7] | [8] | [9] | [10] | [11] | [12] | [13] | [14] | [15] | [16] | [17] | [18] | [19] | [20]

O=S(=O)(O)CCC(F)(F)C(F)(F)C(F)(F)C(F)(F)C(F)(F)C(F)(F)F
inactive: [1] | [2] | [3] | [5] | [6] | [7] | [8] | [9] | [10] | [11] | [13] | [14] | [15] | [16] | [17] | [18] | [19] | [20]
active: [1] 8.85 µM | [18] 22.5 µM
